# High-throughput results (PubChem)
# In the library only some 2.1% were active in any assay of this set; here they are far more common.
# HIV Env fusion: HIV envelope-mediated fusion inhibition; 1.1% of 360,000 active; HeLa-JRFL Env/CEM21 cell fusion, luciferase; inhibition, % at 12.3 µM; AID 651610;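 active = mean replicate inhibition score of at least 50 and every replicate individually at or above 50; inconclusive = only one of the two criteria met; inactive = mean below 50 and not all replicates reaching 50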;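 note: 0% = plate neutral controls and 100% = maraviroc near 300 nM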
# NSD2 HMT inh: NSD2 (human) methyltransferase inhibition | O96028 | NSD2 peptide methylation, AlphaScreen, 120 min | inhibition, % at 12.5 µM | 0.54% of 310,000 active; in the data active = inhibition above about 50%
# Target sequence (O96028 whole entry, looked up): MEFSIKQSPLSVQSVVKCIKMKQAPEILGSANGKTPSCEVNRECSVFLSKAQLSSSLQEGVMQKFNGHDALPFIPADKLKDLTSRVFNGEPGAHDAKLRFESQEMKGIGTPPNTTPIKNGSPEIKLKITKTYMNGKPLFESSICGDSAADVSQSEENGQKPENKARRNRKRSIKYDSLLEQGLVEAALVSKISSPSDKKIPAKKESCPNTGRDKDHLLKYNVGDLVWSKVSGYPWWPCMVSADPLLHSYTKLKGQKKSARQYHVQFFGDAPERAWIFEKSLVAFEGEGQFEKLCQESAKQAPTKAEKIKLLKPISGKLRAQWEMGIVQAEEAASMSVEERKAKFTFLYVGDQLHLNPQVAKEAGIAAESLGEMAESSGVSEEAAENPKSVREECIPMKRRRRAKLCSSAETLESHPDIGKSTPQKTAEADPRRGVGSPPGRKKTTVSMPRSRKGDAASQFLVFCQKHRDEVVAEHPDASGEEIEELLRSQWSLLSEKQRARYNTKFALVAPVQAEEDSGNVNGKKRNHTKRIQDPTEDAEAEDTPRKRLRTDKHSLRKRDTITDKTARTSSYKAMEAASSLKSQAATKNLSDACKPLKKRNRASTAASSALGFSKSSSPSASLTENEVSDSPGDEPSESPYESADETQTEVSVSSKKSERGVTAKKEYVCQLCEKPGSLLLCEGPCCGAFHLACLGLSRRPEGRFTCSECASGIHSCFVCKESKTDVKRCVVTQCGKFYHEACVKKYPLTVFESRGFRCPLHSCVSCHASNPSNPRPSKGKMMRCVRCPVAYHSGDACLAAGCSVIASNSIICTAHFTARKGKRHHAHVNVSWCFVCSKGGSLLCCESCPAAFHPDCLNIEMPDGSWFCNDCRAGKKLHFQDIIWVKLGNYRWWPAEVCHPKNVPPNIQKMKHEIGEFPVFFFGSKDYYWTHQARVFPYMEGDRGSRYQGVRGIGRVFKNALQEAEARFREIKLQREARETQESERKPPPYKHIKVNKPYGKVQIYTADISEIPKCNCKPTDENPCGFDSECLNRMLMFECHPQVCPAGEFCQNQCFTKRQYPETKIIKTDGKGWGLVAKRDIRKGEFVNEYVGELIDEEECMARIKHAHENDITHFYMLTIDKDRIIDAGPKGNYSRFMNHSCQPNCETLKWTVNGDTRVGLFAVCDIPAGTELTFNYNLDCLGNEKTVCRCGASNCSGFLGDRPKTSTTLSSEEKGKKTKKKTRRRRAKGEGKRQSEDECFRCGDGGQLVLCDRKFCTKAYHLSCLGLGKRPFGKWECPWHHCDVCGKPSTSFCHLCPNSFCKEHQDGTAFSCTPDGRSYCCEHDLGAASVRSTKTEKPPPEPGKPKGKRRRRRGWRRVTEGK
# INS-1E GSIS act: primary screen for activators of insulin secretion dependent on glucose, INS-1E cells, GLuc reporter luminescence; INS-1E GLuc reporter insulin secretion, 2-3 h; 0.61% of 370,000 active; activation, % at 16.6 µM;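 active = lowest replicate activation of at least 40%, so every replicate reaches that level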;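 note: 0% = median of neutral control wells and 100% = median of IBMX positive control wells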
# AF4-AF9 inh: blocks AF4 peptide binding to human AF9; 0.47% of 350,000 active; inhibition, % at 10 µM; AID 651704; P42568; AlphaScreen, biotin-AF4 peptide binding to FLAG-AF9;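 active = every replicate reaching a set inhibition limit, whatever the replicate mean, cut at about 25% in these data; inconclusive = mean inhibition reaches that limit but some replicates miss it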;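 note: 0% = plate neutral control median and 100% = total signal loss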
# PGC1a acetyl inh: modulators of PGC1a acetylation. U2OS PGC1a acetylation, AlphaScreen anti-acetyl-lysine; with virally co-expressed GCN5 acetyltransferase. inhibition, % at 15.6 µM. 0.17% of 350,000 active. AID 651687;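 active = every replicate shows inhibition of at least 40%; inconclusive = mean inhibition at least 40% but some replicate below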;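 note: 0% = neutral control wells and 100% = positive control wells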
# Numbers without * were called inactive; ? = inconclusive; . = no result shown; ! = a repeat was not active; [ ] = another dose, or the depositor's remark.
SMILES,HIV Env fusion,NSD2 HMT inh,INS-1E GSIS act,AF4-AF9 inh,PGC1a acetyl inh
COC(=O)C1C(OC)=CC(=O)C2CCCCC21 (centres undefined),57*,0,18,-12,.
Cn1ccc2c(N3CCOCC3)cc3c(c21)C1CCC3C1 (centres undefined),.,.,.,26*,3
Cc1noc(C)c1NC(=O)N(C)C[C@@H]1Oc2cc(C#CCC3CCCC3)ccc2S(=O)(=O)N([C@H](C)CO)C[C@H]1C,.,.,-15,?,1
CC(=O)N(c1ccc(C)cc1)S(=O)(=O)c1ccc(Cl)cc1,-20,-2,-21,-1,2
CN(C)c1ccc2c(c1)[C@@H]1C[C@H](CC(=O)NCc3ccc(-c4ccccc4)cc3)O[C@@H](CO)[C@@H]1O2,80*[16.7 µM],.,-12,.,-6
CC(C)C#Cc1ccc2c(c1)O[C@H](CN(C)Cc1ccccc1)[C@@H](C)CN([C@H](C)CO)S2(=O)=O,21[16.7 µM],.,-11,1,-8
COc1ccc(CN(C)C[C@@H]2Oc3c(NC(=O)Nc4ccc(F)cc4)cccc3C(=O)N([C@H](C)CO)C[C@@H]2C)cc1,.,.,5,1,1
CC(C)(C)N=Cc1c(O)ccc2oc3c(c12)CCCC3,23,0,-7,-2,.
CCn1cc(C(=O)NCCCOC(C)C)c2cc(OC)c(OC)cc2c1=O,.,-3,.,.,-3
CCn1c(SCC(=O)N/N=C/c2ccc(OC)c(OC)c2)nc2ccccc21,21,-1,84*,.,-9
OC(c1cccc(OCc2ccccc2)c1)c1nnc(-c2ccccc2)o1 (centres undefined),73*,.,.,.,5
c1ccc(Cc2nnc(N3CCOCC3)c3ccccc23)cc1,.,1,38,.,.
COc1ccc(NC(=O)Nc2ccc3c(c2)C(=O)N([C@@H](C)CO)C[C@@H](C)[C@@H](CN(C)Cc2ccc4c(c2)OCO4)OCCCC[C@H](C)O3)cc1,-107[16.7 µM],.,-19,4,-10
CCCCS(=O)(=O)N1CCN(C(=O)C(=O)c2cccc(C(F)(F)F)c2)CC1,91*,.,-26,-2,.
C[C@@H]1CCCCO[C@@H](CN(C)Cc2ccc(C(F)(F)F)cc2)[C@H](C)CN([C@H](C)CO)C(=O)c2cc(NC(=O)Nc3ccc4c(c3)OCO4)ccc2O1,65*[16.7 µM],.,-13,2,-5
CC(=O)Nc1ccc(/C=C(\C#N)S(=O)(=O)c2ccc(C)cc2)cc1,11,0,60*,-7,-12
O=C(CCCOc1ccc(Cl)cc1Cl)Nc1cccnc1,.,-1,.,.,-4
O=C(CN1C(=O)S/C(=C\c2cccs2)C1=O)Nc1ccc(C(=O)O)c(O)c1,-12,27,3,4,13
COc1ccc2c(c1)-c1c(ssc1=S)C(C)(C)N2S(=O)(=O)c1ccc(C)cc1,72*,2,-9,.,.
CCOC(=O)[C@]12CCCC=C1N(CCc1ccc(OC)c(OC)c1)C(=O)[C@H](CC(=O)NCc1ccccc1)C2,-22,0,.,0,.
CCC(O)(CC)C(=O)NN(C(=O)CCl)c1ccccc1,61*,2,17,-2,.
C[C@@H]1CCCCO[C@@H](CN(C)CC2CCCCC2)[C@H](C)CN([C@H](C)CO)C(=O)c2cc(NC(=O)c3ccccc3)ccc2O1,67*[16.7 µM],.,-5,27*,-2
Cc1cc2nc(-c3ccc(SCc4ccccn4)nc3)[nH]c2cc1C,-6,4,22,-3,4
CCN(CCCNC(=O)CC(C(=O)N1CCc2ccccc21)n1ccnc1)c1ccccc1 (centres undefined),63*,10,-31,.,-2
Cc1ccc(NC(=O)CN2C(=O)N/C(=C/c3ccc(C)s3)C2=O)cc1,-40,1,99*,.,.
SMILES,HIV Env fusion,NSD2 HMT inh,INS-1E GSIS act,AF4-AF9 inh,PGC1a acetyl inh
Cn1c(SCC(=O)NCc2ccc3c(c2)OCO3)nc2scc(-c3cccs3)c2c1=O,7,.,-17,.,.
O=C(Nc1cccc(F)c1)N[C@@H]1CC[C@H](CCNS(=O)(=O)c2cccc(Cl)c2)O[C@H]1CO,67*[16.7 µM],.,-29,1,3
O=C(C1CCCC1)N1CC[C@@H]2[C@H](CO)Nc3ccc(C4=CCCCC4)cc3[C@@H]21,45[16.7 µM],.,3,34*,10
Cc1cccc(C)c1NC(=O)CCCSc1nnc(-c2ccc(F)cc2)n1-c1ccccc1,14,-2,.,0,.
C[C@H](O)[C@@H]1C(=O)N2CCc3c([nH]c4cccc(-c5ccccc5)c34)[C@@H]2C[C@@H]1N(C)C(=O)NC1CCCCC1,61*,.,-8,.,.
CC(=O)c1c(O)cc2c3c1OC(C)(C)C1CCC(C)(CC31)O2 (centres undefined),69*,-1,5,-1,5
CC(OC(=O)CCN1C(=O)C2CC=CCC2C1=O)C(=O)Nc1cccc(Cl)c1 (centres undefined),19,-1,63*,0,.
COc1ccc(CCNC(=O)CSc2n[nH]c(N)n2)cc1OC,2,3,86*,4,4
COc1cccc2c(=O)n(CC(=O)Nc3ccccc3)ccc12,-7,.,5,48*,-5
Cc1cc(NC(=O)CCCN2C(=O)/C(=C\c3cccs3)SC2=S)no1,3,0,54*,.,9
Cc1ccc(S(=O)(=O)N(C)C[C@@H]2Oc3ccc(NS(=O)(=O)c4ccc(Cl)cc4)cc3C(=O)N([C@@H](C)CO)C[C@H]2C)cc1,64*[16.7 µM],.,-20,2,-12
CC(=O)N1/C(=C/c2ccc(N(C)C)cc2)C(=O)c2ccccc21,-197,.,4,44*,-75
CCOC(=O)Cc1ccc2sc(-c3ccccc3)nc2c1,-8,-5,-13,.,-8
O=C(COc1ccc2c(c1)OCO2)Nc1ccc2c(c1)oc1ccccc12,.,-1,81*,.,7
CC(C)CCNC(=O)Cn1c(=O)oc2cc(S(=O)(=O)N3CCc4ccccc43)ccc21,24,.,-23,1,2
CCOc1ncnc2c1sc1nc3c(cc12)COC(C)(C)C3,-9,-1,6,-3,.
CCOC(=O)c1sc(NC(C)=O)nc1-c1ccccc1,.,.,43*,.,-4
Nc1cccc2nc3ccccc3cc12,.,.,.,0,21
COc1cccc(-n2c([S-])c(C(=O)Nc3ccc(S(=O)(=O)N4CCOCC4)cc3)[n+]3cc(C(N)=O)ccc23)c1,-3,2,45*,-5,1
NC(N)=N/N=C/c1ccccc1,1,3,.,.,.
O=C(COc1ccccc1[N+](=O)[O-])OCCCOC(=O)COc1ccccc1[N+](=O)[O-],.,-2,-4,0,.
Cc1ccc(S(=O)(=O)N2CCN(S(=O)(=O)c3ccc(C)cc3)C2c2ccccc2)cc1,105*,-4,6,.,-110
CC(C)NC(=O)c1c(CSc2ccc(Cl)cc2)noc1C(=O)NCc1ccccc1,3,.,.,-1,8
CCOC(=O)C1CCN(c2ncnc3nc[nH]c23)CC1,-3,.,.,-4,-1
CCN1CCN(C2=C(NS(=O)(=O)c3ccc(Br)cc3)C(=O)c3ccccc3C2=O)CC1,-16,90*,-1,14,.
COc1cc(OC)nc(Oc2ccc(NC(C)=O)cc2)n1,17,-2,-3,-4,.
Cc1noc(C)c1NC(=O)Nc1ccc2c(c1)C(=O)N([C@H](C)CO)C[C@H](C)[C@@H](CN(C)CC1CCCCC1)OCCCC[C@@H](C)O2,13[16.7 µM],.,19,-3,-2
O=C1C(NS(=O)(=O)c2cccs2)=C(N2CCN(Cc3ccccc3)CC2)C(=O)c2ccccc21,1,33,0,54*,0
